In PMC7862700, “An all-to-all approach to the identification of sequence-specific readers for epigenetic DNA modifications on cytosine”:

Assays:
Experiment in all cases: DAPPL (digital affinity profiling via proximity ligation, sequencing); 10 mM Tris-HCl pH 7.5, 50 mM NaCl, 1 mM DTT, 4% glycerol, room temperature, 30 min; GST-TFs on glutathione beads, 16-mer random dsDNA library, 0.1% formaldehyde crosslink after washing; high values mean tight binding
FEV = molecular target: T1, FEV (Homo sapiens, UniProt Q99581 1-238); settings: protein: recombinant; tags: N-terminal GST; dsDNA, one strand shown
T1 sequence: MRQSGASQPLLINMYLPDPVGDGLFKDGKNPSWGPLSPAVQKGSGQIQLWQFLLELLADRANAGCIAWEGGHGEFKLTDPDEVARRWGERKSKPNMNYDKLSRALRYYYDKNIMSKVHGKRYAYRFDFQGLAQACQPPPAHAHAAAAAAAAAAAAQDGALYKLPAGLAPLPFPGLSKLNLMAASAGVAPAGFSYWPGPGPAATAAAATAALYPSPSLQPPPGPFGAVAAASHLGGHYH
Outline: (§1)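 Binding signal is each hexamer's read frequency for a factor divided by its frequency in the tag-only sample. The factors were GST-fused human transcription factors from yeast, captured on glutathione beads, DNA-barcoded and pooled with that sample. Pools were incubated with 200 nmole of a random double-stranded 16-mer DNA library in Tris/NaCl/DTT/glycerol buffer at room temperature for 30 min, then washed, crosslinked with 0.1% formaldehyde, proximity-ligated with BsaI/T4 ligase (1 h, 37 °C), PCR-amplified and sequenced on an Illumina NextSeq500.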

ETV5 = ETV5 (Homo sapiens, UniProt P41161 1-510); settings: protein: recombinant; tags: N-terminal GST; dsDNA, one strand shown
Outline: as §1

HSF1 = HSF1 (Homo sapiens, UniProt Q00613 1-529); settings: protein: recombinant; tags: N-terminal GST; chain copies: 3; dsDNA, one strand shown
Outline: as §1

SPIC = molecular target: T2, SPIC (Homo sapiens, UniProt Q8N5J4 1-248); settings: protein: recombinant; tags: N-terminal GST; dsDNA, one strand shown
T2 sequence: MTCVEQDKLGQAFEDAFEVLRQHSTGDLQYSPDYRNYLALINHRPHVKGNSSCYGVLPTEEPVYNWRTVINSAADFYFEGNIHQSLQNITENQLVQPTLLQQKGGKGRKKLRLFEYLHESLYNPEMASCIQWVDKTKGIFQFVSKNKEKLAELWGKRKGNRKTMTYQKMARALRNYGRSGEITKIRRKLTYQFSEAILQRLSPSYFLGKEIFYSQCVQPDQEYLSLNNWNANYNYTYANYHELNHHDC
Outline: as §1

ELF4 = ELF4 (Homo sapiens, UniProt Q99607 1-663); settings: protein: recombinant; tags: N-terminal GST; dsDNA, one strand shown
Outline: as §1

ELK4 = molecular target: T3, ELK4 (Homo sapiens, UniProt P28324-2 1-405); settings: protein: recombinant; tags: N-terminal GST; dsDNA, one strand shown
T3 sequence: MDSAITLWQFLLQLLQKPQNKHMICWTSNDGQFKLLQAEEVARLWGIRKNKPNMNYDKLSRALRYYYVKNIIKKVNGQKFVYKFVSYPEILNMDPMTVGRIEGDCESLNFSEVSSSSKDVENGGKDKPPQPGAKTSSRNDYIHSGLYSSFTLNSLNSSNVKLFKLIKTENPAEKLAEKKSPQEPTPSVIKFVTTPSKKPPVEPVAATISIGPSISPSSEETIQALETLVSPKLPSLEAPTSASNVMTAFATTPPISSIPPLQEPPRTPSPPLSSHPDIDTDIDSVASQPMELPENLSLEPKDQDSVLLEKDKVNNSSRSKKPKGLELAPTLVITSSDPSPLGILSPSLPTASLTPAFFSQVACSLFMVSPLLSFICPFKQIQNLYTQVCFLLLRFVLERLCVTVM
Outline: as §1

ETV2 = molecular target: T4, ETV2 (Homo sapiens, UniProt O00321 1-342); settings: protein: recombinant; tags: N-terminal GST; dsDNA, one strand shown
T4 sequence: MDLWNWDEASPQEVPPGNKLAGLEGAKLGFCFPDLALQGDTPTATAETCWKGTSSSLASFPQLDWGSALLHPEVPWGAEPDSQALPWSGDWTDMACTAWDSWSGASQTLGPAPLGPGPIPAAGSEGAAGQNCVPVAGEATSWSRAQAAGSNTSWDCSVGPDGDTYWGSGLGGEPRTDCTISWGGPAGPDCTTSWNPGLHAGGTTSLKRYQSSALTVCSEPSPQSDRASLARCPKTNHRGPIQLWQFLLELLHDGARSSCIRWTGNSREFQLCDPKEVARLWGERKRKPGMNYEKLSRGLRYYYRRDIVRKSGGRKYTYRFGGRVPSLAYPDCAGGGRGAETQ
Outline: as §1

CRX = CRX (Homo sapiens, UniProt O43186 1-299); settings: protein: recombinant; tags: N-terminal GST; dsDNA, one strand shown
Outline: as §1

ETV1 = ETV1 (Homo sapiens, UniProt P50549 1-477); settings: protein: recombinant; tags: N-terminal GST; dsDNA, one strand shown
Outline: as §1

ERF = molecular target: T5, ERF (Homo sapiens, UniProt P50548 1-548); settings: protein: recombinant; tags: N-terminal GST; dsDNA, one strand shown
T5 sequence: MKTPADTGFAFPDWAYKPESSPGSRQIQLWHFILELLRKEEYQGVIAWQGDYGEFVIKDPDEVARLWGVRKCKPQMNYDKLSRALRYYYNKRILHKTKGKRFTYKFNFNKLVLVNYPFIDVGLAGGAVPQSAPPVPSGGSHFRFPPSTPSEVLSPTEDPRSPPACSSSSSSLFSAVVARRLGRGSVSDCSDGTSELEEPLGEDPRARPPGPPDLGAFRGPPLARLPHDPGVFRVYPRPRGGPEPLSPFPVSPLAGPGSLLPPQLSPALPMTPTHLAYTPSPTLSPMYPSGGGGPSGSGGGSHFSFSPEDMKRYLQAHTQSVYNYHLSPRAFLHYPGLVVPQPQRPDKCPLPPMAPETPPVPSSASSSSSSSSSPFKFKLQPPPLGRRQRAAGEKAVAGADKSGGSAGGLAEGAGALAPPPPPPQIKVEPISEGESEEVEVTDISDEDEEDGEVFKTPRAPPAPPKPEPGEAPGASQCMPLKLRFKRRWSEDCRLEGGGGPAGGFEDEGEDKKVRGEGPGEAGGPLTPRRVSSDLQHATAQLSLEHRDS
Outline: as §1

ETV3L = molecular target: T6, ETV3L (Homo sapiens, UniProt Q6ZN32 1-361); settings: protein: recombinant; tags: N-terminal GST; dsDNA, one strand shown
T6 sequence: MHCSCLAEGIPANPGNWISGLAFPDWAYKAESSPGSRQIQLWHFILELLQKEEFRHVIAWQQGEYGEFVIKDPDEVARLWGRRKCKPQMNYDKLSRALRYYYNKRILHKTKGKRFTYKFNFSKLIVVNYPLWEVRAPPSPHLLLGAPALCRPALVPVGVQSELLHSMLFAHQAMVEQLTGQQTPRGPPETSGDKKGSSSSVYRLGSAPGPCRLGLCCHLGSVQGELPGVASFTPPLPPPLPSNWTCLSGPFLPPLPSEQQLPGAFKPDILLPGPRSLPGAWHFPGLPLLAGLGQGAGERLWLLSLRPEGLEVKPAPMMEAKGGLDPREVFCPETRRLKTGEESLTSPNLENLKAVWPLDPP
Outline: as §1

ETS2 = molecular target: T7, ETS2 (Homo sapiens, UniProt P15036 1-469); settings: protein: recombinant; tags: N-terminal GST; dsDNA, one strand shown
T7 sequence: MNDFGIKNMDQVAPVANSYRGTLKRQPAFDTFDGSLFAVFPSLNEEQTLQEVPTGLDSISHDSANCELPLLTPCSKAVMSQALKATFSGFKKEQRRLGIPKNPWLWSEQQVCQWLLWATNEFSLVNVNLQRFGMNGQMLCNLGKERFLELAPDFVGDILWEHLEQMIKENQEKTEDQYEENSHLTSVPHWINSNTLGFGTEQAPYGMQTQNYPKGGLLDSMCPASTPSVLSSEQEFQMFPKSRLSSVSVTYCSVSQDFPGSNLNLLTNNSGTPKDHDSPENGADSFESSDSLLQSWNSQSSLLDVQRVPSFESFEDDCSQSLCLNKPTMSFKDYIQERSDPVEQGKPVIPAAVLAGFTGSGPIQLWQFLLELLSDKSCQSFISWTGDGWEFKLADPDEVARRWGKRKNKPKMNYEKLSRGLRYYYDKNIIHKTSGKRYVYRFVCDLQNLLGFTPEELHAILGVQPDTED
Outline: as §1

SPDEF = molecular target: T8, SPDEF (Homo sapiens, UniProt O95238 1-335); settings: protein: recombinant; tags: N-terminal GST; dsDNA, one strand shown
T8 sequence: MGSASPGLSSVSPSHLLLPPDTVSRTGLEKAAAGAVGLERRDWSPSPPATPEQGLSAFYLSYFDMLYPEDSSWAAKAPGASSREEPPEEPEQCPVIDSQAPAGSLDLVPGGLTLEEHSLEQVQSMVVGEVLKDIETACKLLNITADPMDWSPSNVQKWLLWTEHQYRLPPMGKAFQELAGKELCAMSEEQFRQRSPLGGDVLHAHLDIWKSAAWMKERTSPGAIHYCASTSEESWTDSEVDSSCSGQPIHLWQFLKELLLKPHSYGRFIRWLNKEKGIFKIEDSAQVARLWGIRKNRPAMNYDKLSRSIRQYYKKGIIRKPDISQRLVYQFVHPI
Outline: as §1

ETV7 = molecular target: T9, ETV7 (Homo sapiens, UniProt Q9Y603 1-341); settings: protein: recombinant; tags: N-terminal GST; dsDNA, one strand shown
T9 sequence: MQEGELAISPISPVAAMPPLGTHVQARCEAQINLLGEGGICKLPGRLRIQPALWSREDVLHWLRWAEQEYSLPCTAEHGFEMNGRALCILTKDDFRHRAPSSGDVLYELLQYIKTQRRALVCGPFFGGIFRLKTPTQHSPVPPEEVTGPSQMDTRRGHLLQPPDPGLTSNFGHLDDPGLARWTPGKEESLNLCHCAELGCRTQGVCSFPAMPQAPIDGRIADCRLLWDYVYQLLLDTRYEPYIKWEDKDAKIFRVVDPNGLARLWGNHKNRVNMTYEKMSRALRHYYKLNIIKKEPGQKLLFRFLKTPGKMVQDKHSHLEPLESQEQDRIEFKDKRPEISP
Outline: as §1

ELF5 = molecular target: T10, ELF5 (Homo sapiens, UniProt Q9UKW6-2 1-255); settings: protein: recombinant; tags: N-terminal GST; dsDNA, one strand shown
T10 sequence: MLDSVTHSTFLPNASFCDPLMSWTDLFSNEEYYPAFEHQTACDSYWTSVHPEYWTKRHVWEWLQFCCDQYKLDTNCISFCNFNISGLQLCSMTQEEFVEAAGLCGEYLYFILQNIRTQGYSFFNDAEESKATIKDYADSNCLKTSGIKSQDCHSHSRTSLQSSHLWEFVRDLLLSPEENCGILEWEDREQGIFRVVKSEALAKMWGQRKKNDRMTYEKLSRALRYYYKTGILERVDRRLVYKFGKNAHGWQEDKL
Outline: as §1

ETV3 = molecular target: T11, ETV3 (Homo sapiens, UniProt P41162-2 1-143); settings: protein: recombinant; tags: N-terminal GST; dsDNA, one strand shown
T11 sequence: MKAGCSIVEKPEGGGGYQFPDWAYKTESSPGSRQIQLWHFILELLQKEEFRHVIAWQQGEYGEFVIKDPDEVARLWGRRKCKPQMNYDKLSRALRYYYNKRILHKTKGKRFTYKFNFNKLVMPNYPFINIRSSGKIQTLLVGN
Outline: as §1

ETV6 = ETV6 (Homo sapiens, UniProt P41212 1-452); settings: protein: recombinant; tags: N-terminal GST; dsDNA, one strand shown
Outline: as §1

Chain of ETV6 (P41212 whole entry): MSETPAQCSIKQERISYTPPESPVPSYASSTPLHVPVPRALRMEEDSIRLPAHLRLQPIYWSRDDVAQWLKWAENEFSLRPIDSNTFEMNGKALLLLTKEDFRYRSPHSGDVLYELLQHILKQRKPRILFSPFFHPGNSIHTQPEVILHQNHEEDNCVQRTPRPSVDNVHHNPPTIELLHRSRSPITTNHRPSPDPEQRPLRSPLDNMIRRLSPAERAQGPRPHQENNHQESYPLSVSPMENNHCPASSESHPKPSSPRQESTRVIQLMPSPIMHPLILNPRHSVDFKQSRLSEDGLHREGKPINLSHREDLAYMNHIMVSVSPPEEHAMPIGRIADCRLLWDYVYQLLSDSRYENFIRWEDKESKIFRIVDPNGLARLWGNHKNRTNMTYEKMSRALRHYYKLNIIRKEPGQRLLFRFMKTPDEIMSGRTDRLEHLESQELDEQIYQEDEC
Chain of ETV1 (P50549 whole entry): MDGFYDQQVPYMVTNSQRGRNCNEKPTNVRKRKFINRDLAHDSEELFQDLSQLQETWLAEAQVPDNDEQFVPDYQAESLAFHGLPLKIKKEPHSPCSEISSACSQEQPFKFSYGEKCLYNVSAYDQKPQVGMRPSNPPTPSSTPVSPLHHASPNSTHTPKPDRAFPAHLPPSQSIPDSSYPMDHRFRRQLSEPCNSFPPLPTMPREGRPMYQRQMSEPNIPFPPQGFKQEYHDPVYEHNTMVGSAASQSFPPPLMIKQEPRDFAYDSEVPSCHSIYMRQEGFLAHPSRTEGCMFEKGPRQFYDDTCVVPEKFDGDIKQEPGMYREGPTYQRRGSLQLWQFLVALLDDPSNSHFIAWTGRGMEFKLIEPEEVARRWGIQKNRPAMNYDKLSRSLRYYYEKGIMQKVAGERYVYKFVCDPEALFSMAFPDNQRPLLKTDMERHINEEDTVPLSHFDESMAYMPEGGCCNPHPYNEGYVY
Chain of ELF4 (Q99607 whole entry): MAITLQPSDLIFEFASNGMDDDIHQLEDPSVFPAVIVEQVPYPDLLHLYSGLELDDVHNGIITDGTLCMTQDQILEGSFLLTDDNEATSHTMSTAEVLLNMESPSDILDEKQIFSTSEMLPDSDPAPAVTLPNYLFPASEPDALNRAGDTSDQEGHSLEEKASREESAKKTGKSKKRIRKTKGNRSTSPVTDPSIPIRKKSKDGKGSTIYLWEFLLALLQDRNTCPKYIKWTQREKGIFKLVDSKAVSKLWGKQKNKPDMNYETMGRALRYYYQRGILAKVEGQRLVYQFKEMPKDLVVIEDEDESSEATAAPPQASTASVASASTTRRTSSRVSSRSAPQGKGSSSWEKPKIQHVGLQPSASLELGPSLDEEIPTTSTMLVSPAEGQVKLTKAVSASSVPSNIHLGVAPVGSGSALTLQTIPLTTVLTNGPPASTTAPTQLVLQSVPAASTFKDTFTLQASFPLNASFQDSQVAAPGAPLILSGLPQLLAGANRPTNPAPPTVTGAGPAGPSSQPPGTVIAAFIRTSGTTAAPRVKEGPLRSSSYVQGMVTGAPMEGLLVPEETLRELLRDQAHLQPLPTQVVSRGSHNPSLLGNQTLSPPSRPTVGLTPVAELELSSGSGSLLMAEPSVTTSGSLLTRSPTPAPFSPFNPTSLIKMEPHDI
Chain of ETV5 (P41161 whole entry): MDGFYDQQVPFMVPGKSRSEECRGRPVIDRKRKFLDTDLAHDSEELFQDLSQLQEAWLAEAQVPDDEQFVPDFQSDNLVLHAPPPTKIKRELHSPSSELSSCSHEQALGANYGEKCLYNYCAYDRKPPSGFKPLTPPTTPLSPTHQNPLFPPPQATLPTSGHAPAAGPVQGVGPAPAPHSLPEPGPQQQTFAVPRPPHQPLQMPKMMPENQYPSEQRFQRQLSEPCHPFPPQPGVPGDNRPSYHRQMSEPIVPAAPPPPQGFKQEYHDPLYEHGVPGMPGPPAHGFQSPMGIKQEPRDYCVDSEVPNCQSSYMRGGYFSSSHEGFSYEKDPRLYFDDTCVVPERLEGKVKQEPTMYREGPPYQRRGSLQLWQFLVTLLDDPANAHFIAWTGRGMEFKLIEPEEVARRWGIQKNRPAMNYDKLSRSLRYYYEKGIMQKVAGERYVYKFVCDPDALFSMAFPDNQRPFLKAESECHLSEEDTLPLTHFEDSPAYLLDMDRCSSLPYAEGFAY
Chain of HSF1 (Q00613 whole entry): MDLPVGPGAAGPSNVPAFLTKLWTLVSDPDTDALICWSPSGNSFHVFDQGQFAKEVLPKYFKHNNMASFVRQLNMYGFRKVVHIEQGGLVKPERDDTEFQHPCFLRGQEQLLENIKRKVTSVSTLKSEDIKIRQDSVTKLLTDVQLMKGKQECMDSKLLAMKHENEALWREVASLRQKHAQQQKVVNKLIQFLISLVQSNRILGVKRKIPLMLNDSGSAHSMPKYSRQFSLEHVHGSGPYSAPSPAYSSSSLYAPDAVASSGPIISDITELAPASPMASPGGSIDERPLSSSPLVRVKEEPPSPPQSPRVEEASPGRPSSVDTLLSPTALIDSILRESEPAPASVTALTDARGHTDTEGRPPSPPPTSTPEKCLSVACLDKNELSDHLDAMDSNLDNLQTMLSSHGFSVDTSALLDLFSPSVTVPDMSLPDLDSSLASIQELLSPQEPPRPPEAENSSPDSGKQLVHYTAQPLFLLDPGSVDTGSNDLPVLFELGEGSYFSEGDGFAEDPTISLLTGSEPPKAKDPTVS
Chain of CRX (O43186 whole entry): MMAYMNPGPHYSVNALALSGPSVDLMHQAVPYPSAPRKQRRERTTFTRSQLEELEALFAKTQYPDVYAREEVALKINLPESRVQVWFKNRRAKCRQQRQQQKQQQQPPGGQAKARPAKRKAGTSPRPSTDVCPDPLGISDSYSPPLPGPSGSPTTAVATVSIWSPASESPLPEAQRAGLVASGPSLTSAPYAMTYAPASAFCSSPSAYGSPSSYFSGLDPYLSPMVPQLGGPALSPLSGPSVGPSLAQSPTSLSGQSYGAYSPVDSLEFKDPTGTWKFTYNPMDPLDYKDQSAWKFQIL

Sequence	binding signal (FEV)	binding signal (ETV5)	binding signal (HSF1)	binding signal (SPIC)	binding signal (ELF4)	binding signal (ELK4)	binding signal (ETV2)	binding signal (CRX)	binding signal (ETV1)	binding signal (ERF)	binding signal (ETV3L)	binding signal (ETS2)	binding signal (SPDEF)	binding signal (ETV7)	binding signal (ELF5)	binding signal (ETV3)	binding signal (ETV6)
CGATAA	1.02 fold enrichment (6-mer frequency, TF over GST control)	1.04 fold enrichment (6-mer frequency, TF over GST control)	1.51 fold enrichment (6-mer frequency, TF over GST control)	1.12 fold enrichment (6-mer frequency, TF over GST control)	1.16 fold enrichment (6-mer frequency, TF over GST control)	1.1 fold enrichment (6-mer frequency, TF over GST control)	1.19 fold enrichment (6-mer frequency, TF over GST control)	1.75 fold enrichment (6-mer frequency, TF over GST control)	1.09 fold enrichment (6-mer frequency, TF over GST control)	1.11 fold enrichment (6-mer frequency, TF over GST control)	1.09 fold enrichment (6-mer frequency, TF over GST control)	1.14 fold enrichment (6-mer frequency, TF over GST control)	1.02 fold enrichment (6-mer frequency, TF over GST control)	1.08 fold enrichment (6-mer frequency, TF over GST control)	1.03 fold enrichment (6-mer frequency, TF over GST control)	1.06 fold enrichment (6-mer frequency, TF over GST control)	1.09 fold enrichment (6-mer frequency, TF over GST control)
CAGATG		1.01 fold enrichment (6-mer frequency, TF over GST control)	1.01 fold enrichment (6-mer frequency, TF over GST control)	1.12 fold enrichment (6-mer frequency, TF over GST control)	1.02 fold enrichment (6-mer frequency, TF over GST control)	1.06 fold enrichment (6-mer frequency, TF over GST control)	1.01 fold enrichment (6-mer frequency, TF over GST control)		1.01 fold enrichment (6-mer frequency, TF over GST control)	1.11 fold enrichment (6-mer frequency, TF over GST control)		1.05 fold enrichment (6-mer frequency, TF over GST control)		1.13 fold enrichment (6-mer frequency, TF over GST control)		1.02 fold enrichment (6-mer frequency, TF over GST control)	1.03 fold enrichment (6-mer frequency, TF over GST control)
ACTCCA	1.21 fold enrichment (6-mer frequency, TF over GST control)	1.24 fold enrichment (6-mer frequency, TF over GST control)	1.14 fold enrichment (6-mer frequency, TF over GST control)	1.18 fold enrichment (6-mer frequency, TF over GST control)	1.23 fold enrichment (6-mer frequency, TF over GST control)	1.05 fold enrichment (6-mer frequency, TF over GST control)	1.15 fold enrichment (6-mer frequency, TF over GST control)	1.06 fold enrichment (6-mer frequency, TF over GST control)	1.22 fold enrichment (6-mer frequency, TF over GST control)	1.26 fold enrichment (6-mer frequency, TF over GST control)	1.11 fold enrichment (6-mer frequency, TF over GST control)	1.28 fold enrichment (6-mer frequency, TF over GST control)	1.16 fold enrichment (6-mer frequency, TF over GST control)	1.18 fold enrichment (6-mer frequency, TF over GST control)	1.14 fold enrichment (6-mer frequency, TF over GST control)	1.17 fold enrichment (6-mer frequency, TF over GST control)	1.13 fold enrichment (6-mer frequency, TF over GST control)
